The nature of assay [1]: EMT-state selective cytotoxicity in co-culture – imaging, PC-3E GFP, TEM4-18 mCherry, primary screen (AID 1345086;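 active = compounds killing one labelled cell type while sparing the other, by normalised counts and ratio limits, not self-fluorescent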;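 for all read-outs here: cells exposed to compound for 72 h before imaging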;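 for red/green cell ratio (normalised): normalised mesenchymal count divided by normalised epithelial count so high means epithelial killing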). To be noted: PC-3E GFP / TEM4-18 mCherry co-culture, imaging cell counts, at 1 µM; for red/green cell ratio (normalised): actives lie on both sides, counts scaled to control wells, 1 = unselective.
Assay [2] in a line: viability loss in pontine glioma line – cell-based, SU-DIPG-XVII, MIPE5.0, CellTiter-Glo, qHTS, dose response (AID 1347060). To be noted: CellTiter-Glo ATP luminescence. In general terms: In ATP-based viability assays light output follows the ATP content of the culture.
Assay [3] is described as follows: viability loss in pontine glioma line – cell-based, SU-DIPG-IV, MIPE4.0, CellTiter-Glo, qHTS, dose response (AID 1347063; cut-off not given, nearly all actives have AC50 up to about 30 µM;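 note: compound exposure lasted 48 hours before the viability readout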). To be noted: CellTiter-Glo ATP luminescence.
Assay [4] in a line: viability loss in pontine glioma line – cell-based, SU-DIPG-XIII, MIPE5.0, CellTiter-Glo, qHTS, dose response (AID 1347064; cut-off not given, nearly all actives have AC50 up to about 23 µM). To be noted: CellTiter-Glo ATP luminescence.
The nature of assay [5]: viability loss in pontine glioma line – cell-based, SU-DIPG-XXV, MIPE5.0, CellTiter-Glo, qHTS, dose response (AID 1347065).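 Note: cells exposed to compound for 48 hours before ATP readout.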 To be noted: CellTiter-Glo ATP luminescence.
Assay [6] can be described thus: growth inhibition of DIPG cells – cell-based, MIPE5.0 library, qHTS (AID 1347068; cut-off not given, nearly all actives have IC50 up to about 30 µM). To be noted: SU-DIPG-XXV viability. Background: qHTS replaces the single test concentration by a dilution series.
The nature of assay [7]: viability loss with induced miR-34 in A549 – imaging, A549 dox-inducible miR-34, nuclei and caspase counts, primary screen (AID 1347080;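 active = compounds whose cell count with miR-34 switched on is under 0.7 times the count with it off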). To be noted: A549 miR-34 inducible, Hoechst nuclei count, 48 h.
Assay [8] concerns the target NAD(+) hydrolase SARM1 (Homo sapiens) (UniProt Q6SZW1). Nature of the assay: blocking NAD cleavage by SARM1 SAM-TIR – cell lysate, NAD-Glo luminescence (AID 1508614;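 active = compound whose remaining NAD level is above about 45 nM, limit read from the data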;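 note: higher remaining NAD means stronger inhibition of SARM1 NADase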). To be noted: SAM-TIR HEK293T lysate NADase, at 1 µM, stronger effect = higher value.
Assay [9] is described as follows: P. berghei load reduction in hepatocytes – cell-based, HepG2, luciferase luminescence, HepG2 viability, primary screen (AID 624349; in the data active = parasite load remaining mostly below about 12%, no sharp cut-off; inactive = mostly above about 10%;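 note: 100% = mean of DMSO negative control wells on the same plate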). To be noted: P. berghei liver stage in HepG2, luciferase luminescence, concentration not given here; parasite load remaining: stronger effect = lower value; viability: measured here: HepG2 viability without parasites.
Assay [10] is described as follows: viability loss in pontine glioma line – cell-based, SU-DIPG-XIII, MIPE4.0, CellTiter-Glo, qHTS, dose response (AID 1347061; cut-off not given, nearly all actives have AC50 up to about 37 µM;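 note: cells exposed to compound for 48 hours before readout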). To be noted: CellTiter-Glo ATP luminescence.
Assay [11] can be described thus: growth inhibition of DIPG cells – cell-based, MIPE4.0 library, CellTiter-Glo luminescence, qHTS (AID 1347066; cut-off not given, nearly all actives have AC50 up to about 30 µM;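 note: cells exposed to compound for 48 hours before readout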). To be noted: SU-DIPG-VI viability, CellTiter-Glo ATP luminescence.
Assay [12] is described as follows: JHH-DIPG-1 glioma cell viability, MIPE5.0 library, CellTiter-Glo luminescence, qHTS (AID 1347067).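 Note: cells exposed to compound for 48 hours before readout.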 To be noted: JHH-DIPG-1 glioma viability, CellTiter-Glo ATP luminescence.
A short description of assay [13]: compounds altering circadian rhythm period length – cell-based, LOPAC library, luminescence reporter (AID 2774; call rule not given here;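 note: values are relative to mean of DMSO wells on each plate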). To be noted: circadian reporter cells, at 7 µM, actives lie on both sides.
The test system of assay [14] is Hepatitis C virus NS3 helicase. The assay is described as follows: blockers of NS3h binding to ssDNA – biochemical, fluorescence polarization, LOPAC1280 library, primary screen (AID 687035; in the data active = inhibition above about 37%). To be noted: Purified HCV NS3 helicase, Cy5-dT15 ssDNA binding fluorescence polarization; stronger effect = higher value; concentration not given here. (In general: In fluorescence polarisation assays a small probe gives low polarisation when free and higher when bound to something large.)

The nature of assay [15]: compounds altering Cy5-DNA-NS3h complex signal – biochemical, LOPAC1280, artefact control for HCV NS3 helicase inhibitor project (AID 687037; call rule not given here). To be noted: Cy5-DNA-NS3h complex fluorescence interference counterscreen.
Assay [16] in a line: blockers of cellular phospholipid synthesis – cell-based, LOPAC library, screen 4, primary screen (AID 1347384; call rule not given here). To be noted: animal cells, phospholipid biosynthesis inhibition screen; at 10 µM.
Assay [17] in a line: galactose survival enhancers in mitochondrial complex I cybrids – cell-based, galactose medium, ATP luminescence, primary screen (AID 1645843;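 active = z-score of at least 1.8 in each of two replicates, scored against plate mean and spread of sample wells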;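 note: positive z means more ATP and so rescue of galactose-driven cybrid death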). To be noted: complex I mutant cybrid cells, 72 h, stronger effect = higher value.
[18] abbreviates: measured here: epithelial PC-3E GFP cell survival.
Where [19] appears, read: measured here: mesenchymal TEM4-18 mCherry cell survival.
Setting [20] is: stronger effect = lower value, cell number ratio, induced over uninduced.
Where [21] appears, read: measured here: relative caspase fold change +Dox/-Dox.
Where [22] appears, read: measured here: total cells with miR-34 induction, stronger effect = lower value.
The mark [23] stands for this setting: measured here: total cells without miR-34 induction.

Where “and” joins values, the source holds several entries; their conditions need not be identical. Equal values may be shown once. Inconclusive results are not listed. Calls of active or inactive are those of the source. Unless noted, no cut-off is given here; in the data, nearly all actives have AC50 up to about 26 µM.

Chain of NAD(+) hydrolase SARM1 (Homo sapiens) (Q6SZW1 whole entry, looked up): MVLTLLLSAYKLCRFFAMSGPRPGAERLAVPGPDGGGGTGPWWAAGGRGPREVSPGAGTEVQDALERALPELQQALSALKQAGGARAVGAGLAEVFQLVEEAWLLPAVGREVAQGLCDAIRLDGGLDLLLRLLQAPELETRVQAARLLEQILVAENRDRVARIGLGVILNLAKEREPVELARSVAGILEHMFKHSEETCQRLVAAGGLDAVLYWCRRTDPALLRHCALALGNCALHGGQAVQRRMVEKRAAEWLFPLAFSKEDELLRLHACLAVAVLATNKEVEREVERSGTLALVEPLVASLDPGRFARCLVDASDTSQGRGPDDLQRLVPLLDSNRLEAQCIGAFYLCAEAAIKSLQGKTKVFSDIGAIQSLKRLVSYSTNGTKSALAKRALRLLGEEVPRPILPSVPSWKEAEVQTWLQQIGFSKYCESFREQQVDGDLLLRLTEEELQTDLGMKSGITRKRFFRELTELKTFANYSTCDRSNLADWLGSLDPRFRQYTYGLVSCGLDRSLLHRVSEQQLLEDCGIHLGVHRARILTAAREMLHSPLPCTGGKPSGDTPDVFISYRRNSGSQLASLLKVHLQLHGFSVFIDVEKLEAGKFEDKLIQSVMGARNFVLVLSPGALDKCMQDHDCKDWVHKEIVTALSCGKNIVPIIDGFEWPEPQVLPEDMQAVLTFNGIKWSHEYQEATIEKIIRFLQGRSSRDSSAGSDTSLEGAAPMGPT

Turning to `N#C[C@@H]1C[C@@H]2C[C@@H]2N1C(=O)[C@@H](N)C12CC3CC(CC(O)(C3)C1)C2`, the red/green cell ratio (normalised) in [1] is 0.9 (inactive). Besides, the normalised cell number in assay [1] (setting [18]) stood at 1.31; in assay [1] (setting [19]) it was 1.19. Besides, the compound was called inactive in assay [2], in assay [3], in [4], in assay [5] and in assay [6]. The fold change in assay [7] (setting [20]) is 0.886 (inactive); in [7] (setting [21]), 0.64. Besides, the cell count in assay [7] (setting [22]) is 8720; in assay [7] (setting [23]), 9840. Further, in [8], the remaining NAD was 10 nM (inactive).
For orientation: viability means a read-out of living cells in per cent, often relative to untreated cells. Consider `CC(NCCc1ccc(O)cc1)C(O)c1ccc(O)cc1` (stereo not drawn), for which the parasite load remaining in [9] was 92.5% (inactive) and 43.7% (inactive). The viability in [9] is 69.7% and 91.3%. Also, in [1], the red/green cell ratio (normalised) is 1.16 (inactive). Besides, the figures for the normalised cell number in assay [1] (setting [18]) and in assay [1] (setting [19]) were 0.9 and 1.05, respectively. Moreover, the compound was called inactive in [2], in assay [10], in assay [3], in assay [5], in assay [11] and in assay [12]. Also, the outcome in assay [6] was inactive. For the same compound, the fold change is 0.955 (inactive) in assay [7] (setting [20]) and 3.65 in assay [7] (setting [21]). Moreover, the cell count in assay [7] (setting [22]) was 12000; in assay [7] (setting [23]), 12600.
As for `CC1(C)CCC[C@]2(C)[C@H]3CC(=O)O[C@]3(C)CC[C@@H]12`, the red/green cell ratio (normalised) in [1] is 1.09 (inactive). Besides, the normalised cell number in assay [1] (setting [18]) was 1.09; in [1] (setting [19]), 1.19. The result in assay [10] and in assay [11] was inactive.
Take `C[C@]12CCC3c4ccc(O)cc4CCC3C1CCC2=O` (stereo partly drawn): in assay [9], the parasite load remaining was 83.7% (inactive) and 77.8% (inactive). Also, the viability in [9] was 75.2% and 91.3%. In addition, the red/green cell ratio (normalised) in assay [1] is 0.96 (inactive). Besides, the normalised cell number in [1] (setting [18]) was 1.03; in [1] (setting [19]), 0.99. In addition, the result in assay [2], in assay [10], in [3], in [5], in [11] and in [12] was inactive. The compound was classed as inactive in assay [6]. Also, the fold change in assay [7] (setting [20]) is 1.01 (inactive); in assay [7] (setting [21]) it was 1.48. Besides, the cell count in assay [7] (setting [22]) was 10400; in [7] (setting [23]), 10300.
The term inhibition denotes the drop in the measured response relative to a control, in per cent. A word on the AC50: it is the concentration giving half of the maximal activity seen. On to `Nc1nc(N)c2nc(CNc3ccc(C(=O)NC(CCC(=O)O)C(=O)O)cc3)cnc2n1` (stereo not drawn), for which the period change in [13] is -0.245 h (inactive). For the same compound, the parasite load remaining in assay [9] is 160% (inactive). The compound also yielded a viability in [9] of 70.2%. In addition, in assay [14], the inhibition is -4% (inactive). Moreover, the fluorescence ratio (interference) in assay [15] is 0.9 (inactive). Also, the red/green cell ratio (normalised) in assay [1] is 0.95 (inactive). In addition, the normalised cell number came to 1.01 in assay [1] (setting [18]) and 0.96 in [1] (setting [19]). In [10], the AC50 was 11.8 µM (active). Further, the compound was classed as inactive in assay [11], in assay [12] and in [16]. Besides, the fold change in [7] (setting [20]) is 1.22 (inactive); in [7] (setting [21]), 1.88. Also, the results for the cell count in assay [7] (setting [22]) and in assay [7] (setting [23]) were 2740 and 2230, respectively. Further, in assay [17], the z-score is 0.075 (inactive).
For `COC(=O)/C=C/C(=O)OC`, the red/green cell ratio (normalised) in assay [1] was 1.23 (inactive). In addition, the normalised cell number came to 0.84 in assay [1] (setting [18]) and 1.04 in assay [1] (setting [19]). The call in assay [2], in assay [4], in [5], in assay [11], in assay [12] and in assay [6] was inactive. The AC50 in [10] was 14.8 µM (active); in assay [3], 935 nM (active). The values for the fold change in assay [7] (setting [20]) and in assay [7] (setting [21]) were 0.976 (inactive) and 1.01, respectively. Besides, the cell count in [7] (setting [22]) was determined as 7550; in [7] (setting [23]), 7740. The remaining NAD in assay [8] is 10 nM (inactive).

(Values after PubChem BioAssay.)
